Assay outcomes (PubChem)
RGS4-Gao reg = modulators of RGS4 binding to Galphao, primary screen, biochemical, multiplexed bead flow cytometry. Guanine nucleotide-binding protein G(o) subunit alpha (Homo sapiens), P09471. actives lie on both sides. actives 0.33% (n = 220,000). AID 1415, 2008. binding response (% of control), % at 10 µM; in the data active means binding response below about 49% or above about 150%; inactive means in between;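 further: fluorescent Galphao activated with aluminum fluoride binding bead-coupled RGS4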
Target sequence (P09471 whole entry, looked up): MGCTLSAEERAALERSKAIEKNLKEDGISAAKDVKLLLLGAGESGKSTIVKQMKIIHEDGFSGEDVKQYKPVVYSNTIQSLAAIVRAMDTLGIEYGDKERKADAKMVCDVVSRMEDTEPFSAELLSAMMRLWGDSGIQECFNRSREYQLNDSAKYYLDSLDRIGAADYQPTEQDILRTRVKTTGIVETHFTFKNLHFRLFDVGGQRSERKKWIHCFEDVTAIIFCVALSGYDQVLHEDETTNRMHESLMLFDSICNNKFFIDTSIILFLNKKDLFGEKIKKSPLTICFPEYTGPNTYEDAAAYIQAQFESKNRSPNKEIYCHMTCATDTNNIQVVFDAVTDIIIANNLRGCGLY
Avidin bead fluor = green autofluorescence of compounds with avidin beads – biophysical, 488/530 nm, flow cytometry, artefact control, profiling panel. actives 0.38% (n = 220,000). compound fluorescence 488/530 nm; stronger effect = higher value. fluorescence (KMESF) at 10 µM; in the data active means fluorescence above about 47
RGS7-Gao reg = RGS7-Galphao binding modulators, primary screen, biochemical, multiplexed bead flow cytometry. Guanine nucleotide-binding protein G(o) subunit alpha (Homo sapiens), P09471. actives lie on both sides. binding response (% of control), % at 10 µM. actives 0.35% (n = 220,000). AID 1439, 2008; in the data active means binding response below about 49% or above about 150%; inconclusive means no clear call, values can overlap the other calls; inactive means in between;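 further: fluorescent Galphao held in activated GDP-AlF4 state binding bead-coupled RGS7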
RGS16-Gao HTS = modulators of RGS16 binding to Galphao, primary screen, biochemical, human proteins, multiplexed bead flow cytometry | Regulator of G-protein signaling 16 (Homo sapiens) + Guanine nucleotide-binding protein … | binding response (% of control), % at 10 µM | AID 1441, 2008 | bead-based flow cytometry RGS16-Galphao binding, fluorescence; actives lie on both sides | actives 0.38% (n = 220,000);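 further: Galphao activated by GDP with aluminum fluoride before binding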
Target sequence (O15492 whole entry, looked up): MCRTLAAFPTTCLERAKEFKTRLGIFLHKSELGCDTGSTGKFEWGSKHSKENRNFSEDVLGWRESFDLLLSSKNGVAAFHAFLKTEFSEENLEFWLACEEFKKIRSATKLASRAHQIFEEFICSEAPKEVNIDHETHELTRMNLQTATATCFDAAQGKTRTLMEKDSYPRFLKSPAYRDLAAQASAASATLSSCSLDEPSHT
Target sequence (P09471 whole entry, looked up): as the sequence (P09471 whole entry, looked up) above
GSH bead fluor = compound fluorescence on glutathione beads, profiling panel, artefact control, biophysical, 488/530 nm, flow cytometry. AID 1776, 2009. fluorescence (KMESF) at 10 µM. actives 0.25% (n = 190,000). GSH beads flow cytometry, compound fluorescence 488/530 nm; stronger effect = higher value; in the data active means fluorescence above about 89;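 further: glutathione beads carrying GST-tagged Bcl family fusion proteins plus one bare bead set; values are compound well signal with DMSO vehicle wells as background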
RGS8-Gao reg = RGS8-Galphao binding modulators, primary screen, biochemical, multiplexed bead flow cytometry | response (percent of control binding), % at 10 µM | actives 0.34% (n = 220,000) | actives lie on both sides | Guanine nucleotide-binding protein G(o) subunit alpha (Homo sapiens), P09471; in the data active means response below about 60% or above about 140%; inactive means in between;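 further: Galphao activated as the GDP aluminium fluoride complex binding bead-coupled RGS8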
RGS-Gao = modulators of RGS–Galpha-o binding, primary screen, biochemical, multiplexed beads, flow cytometry, RGS4/7/8/16/19; actives 99% (n = 1,600); multiplexed bead flow cytometry; RGS4–Galpha-o binding response, % at 10 µM; shares compounds with RGS16-Gao HTS;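 further: fluorescently labeled Galpha-o bound to GDP with aluminium fluoride binding biotinylated RGS beads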
Avidin counter = disruption of biotin probe capture by avidin, counter-screen for RGS protein interaction modulators, biochemical, flow cytometry, bead-based; shares compounds with RGS16-Gao HTS; streptavidin beads, fluorescein-biotin binding; inhibition, % at 10 µM; 1,700 tested, under 10 active;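 active means inhibition above 50%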;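 further: median green fluorescence of gated singlet beads compared with DMSO control wells; 0% = DMSO wells and 100% = complete loss of bead fluorescence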
RGS8-Gao confirm = RGS8-Galphao binding modulators, confirmation, biochemical, multiplexed bead flow cytometry, single concentration. shares compounds with RGS16-Gao HTS. AID 1836, 2009. bead-based flow cytometry RGS8-Galphao binding, fluorescence; actives lie on both sides. binding response (% of control), % at 10 µM. actives 3% (n = 1,700); in the data active means binding response below about 72% or above about 130%; inactive means in between;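 further: Galphao activated as GDP AlF4 complex before binding bead RGS8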
RGS7-Gao confirm = RGS7-Galphao binding modulators, confirmation, biochemical, multiplexed bead flow cytometry, single concentration; response (percent of control binding), % at 10 µM; actives 7.8% (n = 1,700); AID 1837, 2009; shares compounds with RGS16-Gao HTS; bead-based flow cytometry RGS7-Galphao binding; actives lie on both sides; in the data active means response below about 75% or above about 130%; inactive means in between;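 further: fluorescent Galphao activated with GDP and aluminum fluoride binding bead-coupled RGS7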
RGS16-Gao conf = modulators of RGS16-Galphao protein binding, confirmation, biochemical, single concentration, multiplexed bead flow cytometry; shares compounds with RGS16-Gao HTS; bead-based flow cytometry; actives lie on both sides; response (% of control binding), % at 10 µM; actives 4% (n = 1,700); in the data active means response below about 74% or above about 130%; inactive means in between;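 further: Galphao activated as the GDP aluminium fluoride complex binding bead-coupled RGS16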
RGS4-Gao single = modulators of RGS4-Galphao protein binding, confirmation, biochemical, single concentration, multiplexed bead flow cytometry; shares compounds with RGS16-Gao HTS; actives lie on both sides; binding response (% of control), % at 10 µM; actives 4% (n = 1,700); in the data active means binding response below about 74% or above about 130%; inactive means in between
RGS19-Gao single = regulators of RGS19-Galphao binding, confirmation, biochemical, single point, multiplexed bead flow cytometry. shares compounds with RGS16-Gao HTS. bead-based flow cytometry RGS19-Galphao binding; actives lie on both sides. response (percent of control binding), % at 10 µM. actives 5% (n = 1,700); in the data active means response below about 50% or above about 160%; inactive means in between;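 further: 100% = no compound control and 0% = blank background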
Numbers without * were called inactive; ? = inconclusive; · = no result given; [ ] = remark or other dose. Sampled rows, rich in hits. Any-hit rate of the full collection: about 1.2%. Unless noted, how the calls were made is not given here.

SMILES | RGS4-Gao reg | Avidin bead fluor | RGS7-Gao reg | RGS16-Gao HTS | GSH bead fluor | RGS8-Gao reg | RGS-Gao | Avidin counter | RGS8-Gao confirm | RGS7-Gao confirm | RGS16-Gao conf | RGS4-Gao single | RGS19-Gao single
CCC(C)(C)NC(=O)C1CCN(c2nc(OC)nc(OC)n2)CC1 | 91.4 | 5 | 91.6 | 90.2 | · | 96.8 | · | · | · | · | · | · | ·
COc1cc2c(cc1OC)CN(Cc1ccc(OC)c(C)c1OC)CC2 | 92.5 | 6 | 93.9 | 102.7 | 25 | 98.9 | · | · | · | · | · | · | ·
CC(=O)c1sc(Nc2nc3cc4c(cc3s2)OCO4)nc1C | 97.7 | 11 | 95.3 | 94.8 | 9 | 95.3 | · | · | · | · | · | · | ·
Cc1nn(C(=O)c2nn(C)cc2[N+](=O)[O-])c(C)c1Br | 90.3 | 7 | 92.2 | 90.0 | 13 | 93.3 | · | · | · | · | · | · | ·
O=C(Cn1cc2c(n1)CCCCC2)Nc1ccccc1Br | 24.7* | 1 | ? | 14.0* | · | 28.1* | · | 1.5 | 98.3 | 98.5 | 96.1 | 97.9 | 90.3
CCCCCCOc1ccc(N2C(=O)CC(SC(=NCC)NCC)C2=O)cc1 (stereo unspecified) | 110.5 | · | 107.6 | 117.4 | 13 | 106.3 | · | · | · | · | · | · | ·
Cc1c(Br)c([N+](=O)[O-])nn1CC(=O)N1CCc2ccccc2C1 | 97.4 | 1 | 98.6 | 24.3* | 6 | 74.7 | 97.4* | -1.4 | 102.0 | 96.9 | 97.2 | 100.3 | 90.2
CCN(CC)CCN1C(=O)C(=O)/C(=C(/O)c2c(C)[nH]c(C(=O)OC)c2C)C1c1ccccc1OC (stereo unspecified) | 176.1*[activator] | 23 | 158.8*[activator] | 265.8 | 6 | 145.2*[activator] | · | -0.1 | 99.7 | 108.0 | 103.1 | 105.1 | 100.6
CC(=O)Nc1ccccc1C(F)(F)F | 21.9* | 2 | ? | 29.6 | · | 47.7* | · | 0.9 | 106.5 | 113.3 | 105.4 | 107.7 | 96.4
CC(C)[C@H](NC(=O)OC(C)(C)C)C(=O)N/N=C/c1ccc2nccnc2c1 | 85.8 | 6 | ? | 85.4 | · | 89.9 | · | · | · | · | · | · | ·
Cc1ccc(N2C(N)=C(C#N)C(c3cccs3)C3=C2CC(C)(C)CC3=O)cc1 (stereo unspecified) | 197.0*[activator] | 36 | 121.0 | 197.2*[activator] | 5 | 117.4 | · | 0.2 | 106.3 | 107.7 | 106.5 | 104.0 | 104.6
CC(C)c1ccc(NC(=O)COC(=O)C2=COCCO2)cc1 | 112.1 | 6 | 108.3 | 186.6 | 19 | 121.2 | · | · | · | · | · | · | ·
O=C(CO/N=C/c1ccccc1O)N1CCc2ccccc21 | 113.8 | 16 | 114.8 | 190.8*[activator] | 5 | 121.9 | 113.8* | -0.6 | 98.8 | 94.7 | 95.5 | 97.9 | 102.5
COCCCNc1ccnc2c(Cl)cccc12 | 98.3 | · | 101.0 | · | 39 | 99.4 | · | -0.3 | 99.8 | 96.6 | 99.1 | 100.3 | 112.7
Cc1cc(C(=O)NN)c(Cl)cc1Cl | 20.9* | 0 | ? | 12.7* | · | 26.8* | · | 1.5 | 111.4 | 106.6 | 107.3 | 104.6 | 106.8
Cc1sc2ncnc(NCc3ccccc3)c2c1C | 94.4 | 12 | 99.8 | 93.7 | 25 | 99.5 | · | · | · | · | · | · | ·
COc1ccc(-c2cc(C(F)(F)F)c(C#N)c(SCC(=O)Nc3ccccc3C#N)n2)cc1 | 256.5*[activator] | 49* | 152.6*[activator] | 468.6 | 71 | 121.5 | · | -0.4 | 101.7 | 88.9 | 100.0 | 92.3 | 114.3
CC1(C)CC(C2N3CC4(C)CN2CC(C)(C3)C4=O)CCO1 (stereo unspecified) | 115.0 | 12 | 119.5 | 277.7 | 22 | 146.5*[activator] | 115.0* | 0.0 | 101.5 | 102.9 | 104.2 | 102.9 | 94.5
CCS(=O)(=O)c1cc([N+](=O)[O-])c(Sc2ccccc2NC(C)=O)s1 | 17.2* | 0 | ? | 9.3* | · | 20.7* | · | 1.2 | 63.2* | 81.7 | 57.6* | 86.0 | 10.3*
Cc1cccc(-c2nnc3sc(-c4ccccc4)nn23)c1 | · | · | · | · | 41 | · | · | 2.4 | 94.7 | 89.9 | 93.2 | 94.9 | 87.1
CCOC(=O)N1CN(C(=O)OCC)CN(C(=O)OCC)C1 | -37.6* | -2 | ? | -22.4* | · | 5.2* | · | -1.1 | 88.7 | 74.1* | 81.8 | 83.1 | 68.8
CCN(CC)CCCNC(=O)C1c2ccccc2C(=O)N(CCOC)C1c1ccc(F)cc1 (stereo unspecified) | 102.2 | 9 | ? | 101.1 | 15 | 100.5 | · | · | · | · | · | · | ·
O=C1CC(NNc2nc3ccccc3s2)C(=O)N1c1ccccc1 (stereo unspecified) | 98.3 | 24 | 96.4 | 99.8 | 28 | 100.8 | · | · | · | · | · | · | ·
COc1ccc2[nH]c(=O)c(COC(=O)c3cccs3)cc2c1 | 20.9* | -2 | 20.4* | 14.4 | 10 | 22.5* | · | -2.1 | 100.7 | 91.6 | 98.0 | 101.2 | 84.4
